# Test results taken from ChEMBL document CHEMBL4513216, “Probing the Open Global Health Chemical Diversity Library for Multistage-Active Starting Points for Next-Generation Antimalarials” (ACS Infect Dis, 2020).
# The campaign covered roughly 65,000 compounds. About 2,100 (3.2%) showed an effect of 50% or more. The median lay at about -52%. Many of the other results were omitted from the sample, so strong results are more common in it than they were.
# Tested on: Plasmodium falciparum
# Experiment: Screen against P. falciparum Asexual Blood Stage (ABS), at 5uM
# Assay type: functional, Dd2
# Settings: tested at 5 uM
row,Structure (SMILES),INHIBITION
1,Cc1noc(C)c1-c1n[nH]c2c1CN(S(=O)(=O)c1cccs1)CC2,-24.2%
2,CC(=O)c1cccc(OCC(=O)NS(=O)(=O)c2ccc(Br)s2)c1,-85.3%
3,CC(=O)N1CCN(C(=O)Nc2ccccc2)CC2(CC(=O)N(C)C2)C1 (stereo not drawn),13.6%
4,COc1cc(NC(=O)NCc2nccn2C)ccc1Br,-84.1%
5,Cn1cnc2c(N3CCCC3)nc(C3CCNCC3)cc21,-31.4%
6,CC(c1nc(C2CC2)no1)N1CCN(Cc2noc(C3CC3)n2)CC1 (stereo not drawn),-55.4%
7,O=C(NCCN1CCCCC1)c1cccc(Cl)c1Cl,50.5%
8,CC(C)NC(=O)Nc1ccc(-c2nc(C(C)C)no2)cc1,-60.3%
9,CC(C)Oc1cccc(CN2CCC(C(C)N3CCOCC3)CC2)c1 (stereo not drawn),55.8%
10,CN(Cc1ccccc1)C(=O)CSc1ccc2c(c1)OCCO2,-122%
11,CN(Cc1ccccc1)C(=O)CCN1C[C@H](C2CC2)[C@@H](N(C)C)C1,51.9%
12,CC(=O)NCC(=O)N1CCn2cc(CN3CCCCC3)nc2C1,-144%
13,Cc1ccc(C)n1C(C)C(=O)N1CCCN(Cc2cscn2)CC1 (stereo not drawn),-16.5%
14,COCCN1C(=O)[C@]2(CC[C@@H]3CN(Cc4ccccc4F)C[C@@H]32)N=C1C,-37.9%
15,CC(C)(C)n1ncc2c1CCCC2NCc1ccc2ncccc2c1 (stereo not drawn),-1.42%
16,FC(F)(F)CCc1ccnc(NC2CCC(n3cnnc3)CC2)n1 (stereo not drawn),-54.2%
17,O=C(CC1CC1)N1CC[C@H]2[C@@H]1CCC(=O)N2c1cccnc1,-27.5%
18,COc1ncccc1CN1CCC2(CC1)CN(c1ccccn1)CCO2,56.5%
19,Cc1nc(CN2CCCC(N(C)CCc3ccncc3)C2)no1 (stereo not drawn),-138%
20,CCCNC(=O)c1sccc1N(C)S(=O)(=O)c1ccc(Cl)cc1,-84%
21,O=C(NC1CCCN(c2ccccc2Cl)C1)c1c[nH]nn1 (stereo not drawn),-144%
22,O=C1CC2(CCCCN2C(=O)c2ccco2)CN1c1cccnc1 (stereo not drawn),-138%
23,CO[C@H]1CN(C(=O)c2ccc3oc(C)cc3c2)C[C@@]12CCCO2,-39.5%
24,Cc1ccc(CN2CC[C@@]3(O)CCN(S(=O)(=O)N(C)C)C[C@H]3C2)cc1C,53.6%
25,N#Cc1cccc(NC(=O)C2CCCN2c2nccs2)c1 (stereo not drawn),58.1%
26,CCc1ccc(CN2C[C@@H]3OCCN(c4ccnc(N(C)C)n4)[C@@H]3C2)o1,9.71%
27,COc1cccc(CN2CCCCCC2c2cccs2)c1OC (stereo not drawn),-70.3%
28,CC(C)Cc1ncc2c(n1)CN(c1cc(NCCO)nc(N)n1)C2,-42.2%
